Screens deposited in PubChem BioAssay by several laboratories.
SENP8 block-1 = inhibitors of human SENP8 protease. recombinant SENP8, Nedd8 substrate fluorescence. inhibition, % at 20 µM. hit rate 0.64% among 360,000; in the data active means inhibition mostly above about 40%, no sharp cut-off; inactive means mostly below about 27%
Target sequence (Q96LD8 whole entry, looked up): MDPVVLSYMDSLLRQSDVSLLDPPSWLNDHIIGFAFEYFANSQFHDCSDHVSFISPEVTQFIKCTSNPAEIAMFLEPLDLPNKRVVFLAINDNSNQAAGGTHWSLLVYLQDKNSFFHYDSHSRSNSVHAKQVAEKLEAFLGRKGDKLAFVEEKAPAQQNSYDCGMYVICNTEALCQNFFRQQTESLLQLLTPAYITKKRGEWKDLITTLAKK
SENP7 block = SENP7 protease inhibition; Q9BQF6; recombinant SENP7, Z-RLRGG-aminoluciferin luminescence, 40 min; inhibition, % at 5 µM; hit rate 1.5% among 330,000;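 active means inhibition above about 50% at the single test dose, limit read from the data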;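 further: plate controls were DMSO with enzyme for no effect and no enzyme buffer wells for full effect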
Target sequence (Q9BQF6 706-1050 limits assumed): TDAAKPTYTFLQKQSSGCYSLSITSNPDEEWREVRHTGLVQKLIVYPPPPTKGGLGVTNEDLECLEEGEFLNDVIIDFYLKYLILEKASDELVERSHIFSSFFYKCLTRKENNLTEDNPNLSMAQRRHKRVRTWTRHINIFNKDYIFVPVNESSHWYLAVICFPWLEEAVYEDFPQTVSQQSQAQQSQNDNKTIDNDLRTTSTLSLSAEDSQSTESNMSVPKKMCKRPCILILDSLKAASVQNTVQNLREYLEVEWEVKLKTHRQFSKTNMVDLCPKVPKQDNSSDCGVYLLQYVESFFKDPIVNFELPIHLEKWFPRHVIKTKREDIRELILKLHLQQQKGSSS
SENP8 block-2 = blocks the human protease SENP8. Q96LD8. purified SENP8, Z-RLRGG-aminoluciferin cleavage, luminescence. inhibition, % at 10 µM. hit rate 1.2% among 330,000. AID 2540; in the data active means inhibition above about 50%
LGR2 antag = blocks bursicon-induced cAMP signaling via Drosophila LGR2. HEK293 LGR2, CRE-luciferase, bursicon-stimulated, 4 h. hit rate 0.35% among 380,000. inhibition, % at 9.99 µM. AID 720647;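 active means drop in luminescence signal, shown as inhibition above about 50% in the replicate tests, limit read from the data, passing the limit was not always enough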;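 further: agonist challenge used bursicon conditioned medium at about half maximal strength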
SENP6 inh = inhibitors of human SENP6 protease | AID 2599 | Q9GZR1 | Recombinant SENP6 catalytic domain, aminoluciferin luminescence | hit rate 1.8% among 330,000 | inhibition, % at 10 µM;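 active means inhibition above about 50% at the single tested dose, limit read from the data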;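 further: plate controls were DMSO wells with enzyme for no effect and DMSO wells lacking enzyme for full effect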
HSP90 inh = blocks HSP90-mediated luciferase refolding in reticulocyte lysate | Rabbit reticulocyte lysate, luciferase refolding luminescence, 3 h | inhibition, % at 5.6 µM | hit rate 0.91% among 290,000 | AID 1789;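 active means inhibition above the screen-wide mean plus 3 SD, computed separately per campaign, cut at about 16% in these data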;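 further: 0% = DMSO wells and 100% = 60 µM geldanamycin wells; inhibitors lower the luminescence because luciferase stays unfolded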
SENP8 conf = human SENP8 inhibition, confirmed | shares compounds with SENP7 block | Recombinant SENP8, Z-RLRGG-aminoluciferin luminescence, 60 min | inhibition, % at 12.5 µM | hit rate 40% among 6,200 | AID 488912;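 active means mean inhibition across replicates above about 50%, limit read from the data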
SENP6 confirm = confirmation of human SENP6 protease inhibitors | hit rate 58% among 6,200 | recombinant SENP6, Z-RLRGG-aminoluciferin luminescence | shares compounds with SENP7 block | inhibition, % at 12.5 µM
SENP7 confirm = human SENP7 inhibition, confirmed; AID 488917; hit rate 69% among 6,200; recombinant SENP7, Z-RLRGG-aminoluciferin luminescence, 40 min; inhibition, % at 12.5 µM; shares compounds with SENP7 block
Casp3 select = selectivity test for SENP inhibitors: human caspase-3 inhibition | shares compounds with SENP7 block | purified caspase-3, Z-DEVD-aminoluciferin luminescence, 60 min | inhibition, % at 12.5 µM | hit rate 60% among 6,200 | AID 488918;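 active means mean inhibition above about 50%, limit read from the data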;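 further: plate controls were enzyme with DMSO for no effect and wells without caspase-3 for full effect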
Luc interf = luminescence interference (SENP counter-screen); shares compounds with SENP7 block; inhibition, % at 12.5 µM; Pre-incubated SENP8/Z-RLRGG-aminoluciferin, luciferase luminescence interference; hit rate 39% among 6,200;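 active means mean inhibition above about 50% when retested at one dose, limit read from the data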;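 further: plate controls were DMSO wells with completed reaction for no effect and substrate without enzyme for full effect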
An asterisk follows results filed as active; · = no result given. Hits are enriched below; roughly 2.3% of the tested compounds scored in any of these assays.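 How the source made its calls, unless noted: active means mean inhibition above about 50% in the one-dose retest (limit read from the data); inactive means the rest.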

SMILES	SENP8 block-1	SENP7 block	SENP8 block-2	LGR2 antag	SENP6 inh	HSP90 inh	SENP8 conf	SENP6 confirm	SENP7 confirm	Casp3 select	Luc interf
C[C@@H]1CN([C@@H](C)CO)C(=O)Cc2cc(NC(=O)Cc3cn(C)c4ccccc34)ccc2O[C@H]1CN(C)Cc1ccc(Oc2ccccc2)cc1	·	·	·	7.5	·	·	·	·	·	·	·
Brc1ccccc1-c1nc2c3ccccc3ncn2n1	-212.2	10.8	77.3*	-78.9	90.9*	·	-5.5	29.2	68.1*	39.2	55.8*
Cc1cc(NC(=O)c2ccccc2)sc1C	0.1	94.0*	89.8*	·	94.2*	10.1	0.9	96.3*	102.7*	96.3*	95.2*
O=C(O)c1cccc(NC2=C(N3CCOCC3)C(=O)c3ccccc3C2=O)c1	58.6*	42.0	56.7*	3.3	74.8*	-0.3	68.9*	80.9*	59.7*	64.1*	5.2
Cn1c(=O)[nH]c2nnc(-c3ccc(Cl)c(Cl)c3)nc2c1=O	11.9	97.4*	97.1*	35.9	96.4*	4.4	56.1*	80.0*	53.4*	90.8*	15.8
C[C@@H]1CN([C@H](C)CO)C(=O)c2cc(NC(=O)NC3CCCCC3)ccc2O[C@H]1CN(C)Cc1ccc2c(c1)OCO2	·	·	·	3.4	·	·	·	·	·	·	·
Cc1cc(C(=O)Nc2cc(C(C)(C)C)on2)c(C)o1	1.8	70.6*	64.4*	·	72.8*	-2.0	15.0	25.4	43.6	51.1*	11.4
Nc1c(-c2ccc(Cl)cc2)nnn1-c1ccccc1	19.9	47.4	18.9	·	51.1*	0.8	35.0	30.5	64.8*	50.4*	2.1
CCCNC(=O)[C@H]1[C@H](CO)[C@H]2Cn3c(ccc(-c4ccccc4F)c3=O)[C@H]2N1CC1CC1	·	·	·	-1.7	·	·	·	·	·	·	·
Cc1c(C(=O)NC2=NCCS2)oc2ccccc12	10.8	85.5*	70.3*	·	86.2*	13.0	81.3*	83.3*	97.8*	92.9*	86.6*
Cc1nc(/C(N)=N/OC(=O)c2ccc(Cl)cc2)c(C(F)(F)F)o1	11.1	81.7*	58.0*	-13.5	69.2*	2.1	74.4*	69.8*	94.1*	88.5*	78.3*
O=C(C[C@H]1C[C@H]2c3cc(NC(=O)NC4CCCC4)ccc3O[C@H]2[C@@H](CO)O1)NCC(F)(F)F	·	·	·	-13.7	·	·	·	·	·	·	·
CC1(C)Cc2c(sc(NC(=O)c3ccccc3)c2C(=O)O)CO1	-49.3	44.1	63.8*	-44.4	-16.1	9.2	76.9*	69.3*	86.1*	82.4*	59.4*
CC(C)(C)NC(=S)Nc1ccc(Nc2ccccc2)cc1	9.4	50.5*	17.5	·	32.3	1.1	-3.4	1.6	6.8	1.9	4.1
Oc1ccccc1-c1cc(-c2ccc(F)cc2)n[nH]1	5.0	93.6*	88.5*	-29.1	94.2*	-0.4	93.6*	94.2*	100.0*	71.6*	79.9*
O=C(Nc1nccs1)c1ccc(-c2ccccc2[N+](=O)[O-])o1	-21.4	24.6	-10.5	-66.6	38.5	5.3	·	·	·	·	·
Oc1ccc(/C=N/Nc2ccc(C(F)(F)F)cn2)c(O)c1	-62.8	-1.3	4.9	-17.6	21.2	-5.0	·	·	·	·	·
Nc1ccc2nn(-c3ccc(F)cc3)nc2c1	-435.0	56.7*	83.9*	-20.7	88.4*	8.3	61.3*	75.6*	93.6*	71.8*	22.6
CCOC(=O)CNC(=O)CSc1nnc(NC(=O)c2ccc3c(c2)OCO3)s1	-54.5	78.5*	53.9*	20.4	54.5*	3.6	4.9	6.3	18.7	49.6	3.6
COc1ccc(C(=O)O/N=C(/C)c2cccs2)cc1	22.3	99.1*	96.7*	31.0	98.3*	-3.9	11.5	100.6*	103.9*	99.2*	98.8*
O=C(Nc1cccnc1)c1cc(-c2ccc(Cl)cc2)on1	28.5	86.0*	28.8	-60.8	60.5*	-3.0	29.1	31.0	66.9*	55.6*	24.3
c1ccc(-c2csc(Nc3ccc4c(c3)OCCO4)n2)cc1	-130.7	91.2*	90.9*	·	95.5*	13.3	94.6*	95.3*	100.7*	73.5*	84.2*
CCS(=O)(=O)N1CC(=O)N2[C@H](CO)[C@@H](c3ccc(C#CC4CC4)cc3)[C@@H]2C1	·	·	·	3.8	·	·	·	·	·	·	·
CC(/C=N/NC(=O)c1cccs1)=C\c1ccccc1	-38.5	77.2*	71.0*	24.2	2.8	0.9	12.8	81.0*	92.8*	63.4*	19.5
CC=Cc1ccc2n(c1=O)C[C@@H]1[C@@H](CO)[C@H](C(=O)NCC3CC3)N(Cc3nccs3)[C@H]21 (mixture of isomers)	·	·	·	-8.0	·	·	·	·	·	·	·
SMILES	SENP8 block-1	SENP7 block	SENP8 block-2	LGR2 antag	SENP6 inh	HSP90 inh	SENP8 conf	SENP6 confirm	SENP7 confirm	Casp3 select	Luc interf
O=C(c1ccccc1F)N1CC(=O)N2[C@@H](CO)[C@H](c3ccc(C#Cc4ccccc4)cc3)[C@@H]2C1	·	·	·	1.3	·	·	·	·	·	·	·
Fc1cccc2sc(Nc3nc4cc5c(cc4s3)OCCO5)nc12	-398.9	0.8	33.7	12.7	47.9	9.3	·	·	·	·	·
CN1CCN(C(=O)c2cc3c(c(-c4cccc(-c5ccccc5F)c4)n2)[C@H](CCO)N([S@@](=O)C(C)(C)C)C3)CC1	·	·	·	-5.7	·	·	·	·	·	·	·
Nc1c(-c2ccc(Cl)cc2)cnn1-c1cc(C(F)(F)F)cc(C(F)(F)F)c1	-0.9	1.0	1.2	10.9	-9.0	-5.2	·	·	·	·	·
O=c1oc2c(O)cccc2cc1-c1nc2ccccc2[nH]1	-286.6	96.0*	0.7	-9.1	92.9*	11.3	31.2	85.2*	36.2	38.7	14.4
COc1cccc(C(=O)O/N=C(\N)c2ccncc2)c1OC	13.6	1.4	-9.8	-35.1	2.5	-2.7	·	·	·	·	·
CNC[C@@H]1Oc2c(NC(=O)c3cc(C)nn3C)cccc2C(=O)N([C@H](C)CO)C[C@H]1C	·	·	·	10.9	·	·	·	·	·	·	·
COc1ccc2nc(-c3ccccc3)[nH]c2c1	-295.4	94.8*	83.1*	·	95.1*	15.1	4.1	90.3*	99.2*	94.1*	89.1*
N#Cc1cccc(-c2ccc3c(c2)[C@H]2[C@H](CCN2S(=O)(=O)c2ccc(F)cc2)[C@H](CO)N3)c1	·	·	·	11.3	·	·	·	·	·	·	·
Oc1ccc(Cl)cc1-c1cc(-c2ccccc2)n[nH]1	6.0	3.3	7.5	-24.9	20.6	1.9	·	·	·	·	·
CCOC(=O)c1sc(NC(=O)c2ccc(=O)[nH]c2)nc1C	-66.7	5.8	-3.5	4.6	7.8	2.5	·	·	·	·	·
C[C@@H]1CN([C@@H](C)CO)C(=O)Cc2cc(NC(=O)CCN3CCOCC3)ccc2O[C@H]1CN(C)C(=O)Nc1ccc(F)cc1	·	·	·	6.7	·	·	·	·	·	·	·
Cc1cc(C(=O)Nc2ccc(N3CCOCC3)c(Cl)c2)c(C)o1	22.7	57.5*	56.7*	-23.7	76.8*	-2.3	71.2*	69.1*	87.8*	76.9*	74.5*
Clc1ccccc1N=C1NN=C(c2cccs2)CS1	-5.9	74.1*	76.6*	-48.3	68.3*	-4.7	85.4*	85.8*	96.6*	68.6*	77.4*
